Among all 53,000 sequences or so, about 3,700 (7%) were called active. This is one part of a sample in which actives are shown more often than they occur.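 The calls were made as follows: active = gene knockdowns whose robust z-score for IL-1 alpha signal is at least 2 or at most -2, so actives lie on both sides; inactive = the rest.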
Test: Components of the Cytosolic LPS Sensing Pathway: Gene Identification via Genome-wide siRNA Screen;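 also: robust z of the log signal after scaling to non-targeting control siRNA wells of the plate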
Conditions: RAW264.7 macrophages, IL-1a HTRF, actives lie on both sides, screened at 100 nM (by protocol), cells primed 5 h with Pam3CSK4 first
Method in brief: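 Read-out: IL-1a HTRF on supernatant, divided by plate negative-control median ×100, log-transformed and converted to robust z-score. Cells were RAW264.7 given 100 nM siRNA, Pam3CSK4-primed 5 hours, then LipidA-transfected 24 hour.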

Sequence | z-score
GGAGCUUCUUGACCUCGUGTT against Frmd4a | 0.184 (inactive)
GCGUGUUCGCUUCUUGCUATT against Trub2 | -0.614 (inactive)
GGAGGUAACGCAUGUUACATT against 4930483J18Rik | 0.393 (inactive)
CCUUCUGUAGUUGGAAUCATT against Them5 | 1.41 (inactive)
CGACUUGAUUUCAAAACAUTT against Fbxl13 | -0.981 (inactive)
CGACUGUCGUUUGUUGAUGTT against Tktl2 | -0.766 (inactive)
CCAGAGUUUUAUAACGGAATT against Olfr1229 | 0.601 (inactive)
GGUCAAGGAGAUCACCUUCTT against Comp | -1.27 (inactive)
GCCUCUAUCUGUACUCUGGTT against Pdk2 | -0.944 (inactive)
GGAUGUGAUCAUAGCAUGGTT against Slc35e1 | -2.07 (active)
GCGAUACCGUGCCAUGUUUTT against Dohh | -1.21 (inactive)
CCAUUGAGGUAAUGUUUGATT against Rmnd1 | 0.978 (inactive)
GCUAUUCAAUGGACCAGAATT against Olfr490 | -2.26 (active)
GCUCCGAAGAGCUAAUACUTT against Tmem25 | 0.944 (inactive)
GGACCUAGUGCGUUCCAAATT against H1f7 | 2.92 (active)
GGAAAAACUACCAAGAGGATT against Pigp | 2.32 (active)
CGAAGAAAACCAUAAGGACTT against Bdnf | -0.876 (inactive)
GCUGUGCAAGCAAUAUCUATT against Hnrnpm | 0.423 (inactive)
CCUGAACGACAGAUUGGCATT against Krt20 | -0.697 (inactive)
GGAGCUGUAUCGCACGAAATT against Ehd2 | -0.689 (inactive)
GCAUUAGAACAAAGGAUGCTT against Rps19 | 0.278 (inactive)
CCUAGACGUGACUUAAUAUTT against Rabggtb | 2.09 (active)

Sequence | z-score
GCUUUCCACCACGUACUGATT against Plekha6 | -0.0754 (inactive)
CCAUACCAAUGAAUGCCUCTT against Fas | -1.4 (inactive)
GGAAACGAGUUGGAGACAATT against Gtpbp1 | -1.03 (inactive)
GGACAUUUUCAAACAAGGCTT against Mthfs | -1.07 (inactive)
GCUGCACGCACUGAUCAAGTT against Tjap1 | 1.02 (inactive)
GGAGAAGGCAACUUCUGUUTT against Zfp641 | 0.19 (inactive)
CCUUUCCAAACACCUAUAATT against Sox6 | -1.2 (inactive)
GGAUCAGAACUUAUCUGUGTT against Utp23 | 0.383 (inactive)
GGGCUAAAUUCAUGGGUUCTT against Timp1 | 0.681 (inactive)
GGAAUAUGCCCAAGUUUUUTT against Ctnna1 | 2.86 (active)
GGGAGAGAGAAAAAGAAAATT against Park7 | 0.94 (inactive)
GGCGGUGGAGGUGAUAUAUTT against Dennd6a | -2.01 (active)
CCAUGGAAUUCAAUUCCUUTT against Vmn2r66 | 0.0798 (inactive)
GGAUAGAAAAUCUGUGUUUTT against Trim60 | -0.401 (inactive)
GGAAAACAACGAAUUGCUCTT against Uri1 | 0.791 (inactive)
GGAUGGACAUCCAAGCAGGTT against Fabp9 | -1.97 (inactive)
GCGAUUUCACACCAUCACATT against Rab10 | -1.03 (inactive)
GGGCAUUGGUGACUUUGAATT against Hrob | -2.11 (active)
GACCUGAAUAAAGACUGUCTT against Cort | 0.697 (inactive)
GGAGAAGUUUGAAGAGAUGTT against Cct5 | -2.24 (active)
GCUACGAGCAGUUUUUAUUTT against Ptgs1 | 0.885 (inactive)
GGAUGAGGUGAACUGAGGGTT against Tmem150b | 0.777 (inactive)

Sequence | z-score
CCUCCUUAUCCAUAAUAUUTT against Slc35a3 | 0.727 (inactive)
GGACUUUGUCAACCAUGUCTT against Fbxl5 | -0.0144 (inactive)
CCGUUGCCUGAUAAGUUCUTT against Klf3 | 0.576 (inactive)
GGCUCAUAUUUCCAUCAGATT against Tchhl1 | -1.13 (inactive)
GGGAUAAUGCAUGUGAAAATT against Pdk3 | -0.292 (inactive)
CCAAAGGUUACCAGGAAGCTT against Pcsk4 | 0.124 (inactive)
GCAAAUCCCAUGAACAGCUTT against Nvl | -2.55 (active)
GCUGGGAUGGUAUCGUUUCTT against Ripk2 | 0.559 (inactive)
CCCGUGGUCCUACAUUGUUTT against Cdon | 2.39 (active)
GCAGUAAAUGUCCCAUCCGTT against Caskin1 | -1.28 (inactive)
GCAUCACGUAUGUGAUUUGTT against Dmrtc1a | -0.569 (inactive)
GGAAGUAUUUCACAUGUGATT against Dctn1 | -0.299 (inactive)
GGAAUCAUCUGAACACACATT against Ctcf | -2.18 (active)
GGUCUUAAAGCAUGAGAAGTT against Med8 | 0.541 (inactive)
GGCCUCUUACAAAGUGAGATT against Supt7l | -0.265 (inactive)
CCGAUUGAUAAAGUCACAUTT against Zfat | 0.241 (inactive)
GGAAGAAGAUAAAGAGAAATT against Gtf2a1 | 1.09 (inactive)
GGACUUGAUUGAAGUCAUATT against Tmem132d | 0.242 (inactive)
CGAGGGAAUGCACUACAACTT against Chpf | 2.16 (active)
GGAUGGUGUUGUGUUUAAATT against Chst2 | 0.962 (inactive)
GGACUAUUUGGAAACCUCCTT against Olfr1366 | -0.304 (inactive)
GCUAUCGUGAUAAUCUGGATT against Gxylt2 | -0.113 (inactive)

Sequence | z-score
GGCAGAAGAGUGGUACUUUTT against Fyn | -1.63 (inactive)
GGCCUCGAACAGUUUAUUATT against Snx12 | 0.471 (inactive)
GGUCAUCAGCUCUAUGAGCTT against Fry | 0.0787 (inactive)
GGAGCUGACGUGCUACUUATT against Speg | 2.6 (active)
CCUAAAAGACUUUGGAGACTT against Arg2 | -1.09 (inactive)
GGAGGAGAAGAAACACCUGTT against Klc1 | -1.73 (inactive)
GGCAGAGAUGGUGUUGAUGTT against Col1a2 | -0.342 (inactive)
GGAAGAUGAACUUCGUACCTT against Slc4a2 | -0.438 (inactive)
GGUCGACAGAUCAAGCCUUTT against Psmb3 | -2.18 (active)
GCUCUCAUCAGACUUCGAGTT against Zfp202 | 0.0887 (inactive)
GCUCAAUUGUGGAGCAGUCTT against Cd5l | -0.247 (inactive)
GGCACUCAGAAAUAUUCAGTT against Nap1l3 | 3.84 (active)
GGUUGUUGCGCAAAUUUAATT against Vmn2r7 | 1.43 (inactive)
GCUAGAUGUAGAUAGAUAATT against Plekhm3 | -0.569 (inactive)
CCAGGAGGAUACAAUCCCUTT against Rgs3 | -3.38 (active)
GGUGCUCUCAAGUGGGAUUTT against Gm5114 | -2.15 (active)
CCUGCUAUACAUUGAACCCTT against Lhcgr | 2.52 (active)
GGUGGUACUUACUCAAAAUTT against Fgg | 1.05 (inactive)
CCGAGUGGUUAGCUACCAGTT against Ccl24 | 2.4 (active)
CCUUGAGUGAAAGAAUUGATT against Tmprss11d | -0.609 (inactive)
GGAACAUCUUCAAAGAAGATT against Minar1 | -0.963 (inactive)
GCACUAAGCUUUAUUCAUCTT against Mast2 | -0.0104 (inactive)

Sequence | z-score
GGCAACUUGAUUGUAAACUTT against Zic2 | 0.795 (inactive)
GCGAAUGAUAUGUAUCAGATT against Pik3r1 | 0.647 (inactive)
GGCCUGUAGUCAAUGGAAATT against Magi2 | -0.382 (inactive)
GCCUUUGUGAGGAUUAAACTT against Fam83f | -0.000611 (inactive)
GGCAAAAGGGACAAAAACUTT against Gadd45a | -1.64 (inactive)
GGAUCCGUGAAUGUAGUCATT against Rapgef4 | -0.793 (inactive)
GGCAUGAAACCUCCAAAGCTT against 1520401A03Rik | 0.643 (inactive)
GCAAUUUUAGUUGGUGGAATT against Ddx24 | -0.112 (inactive)
GGAUGCAUGGCUCAAUAUUTT against Olfr1164 | 2.01 (active)
CGAAGUGAAGAUUUACAGCTT against Nol10 | -0.106 (inactive)
GGUUCCACAGUGGCAAAUGTT against Vmn1r202 | 0.957 (inactive)
CCUAGUUUGGUGAUGAUGUTT against Atg10 | -0.262 (inactive)
GGCCCUGAACUGGUUUUGUTT against Osbpl10 | -0.119 (inactive)
CCCUCUUGAAAUUAGUGUGTT against Dusp14 | 0.405 (inactive)
CCAGUUACUAGUAAUACUCTT against Mcm3ap | -0.0482 (inactive)
GCCUCUCUCUAUCUAUGCATT against Tob2 | -2.2 (active)
CCUAAAGAAAGGUUAAAGATT against Sfr1 | -0.763 (inactive)
GCGCAAUAAUCAGACGGUUTT against Zhx2 | -0.624 (inactive)
GGUAUUGGUCCAAUUUUUCTT against Gng7 | 0.187 (inactive)
GCUUUUGUUACAUAAUGCUTT against Tmem237 | 1.12 (inactive)

— PubChem BioAssay AID1508600 (Functional Genomics Laboratory (NCATS/FGL), 2020)
